Results: PubChem BioAssay
Activity calls are given as the source filed them.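 The calls were made as follows: active = inhibition at or above 50% relative to wild type and mutant plate controls; inactive = inhibition below 50%.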

Assay: inhibitors of Chlamydomonas gravitaxis, primary screen, whole organism, Chlamydomonas reinhardtii, WT vs cilia-less mutant, absorbance, 96-well (AID 463189);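 also: 0% = wild type cc124 cells in DMSO and 100% = ciliumless bld1 mutant cells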
Conditions: OD600 absorbance, 2 days, at 10 µM, hits give high values
For CC(=O)SC1CC2=CC(=O)CC[C@]2(C)C2CC[C@@]3(C)C(CC[C@@]34CCC(=O)O4)C12 (stereo not given in full), the inhibition was 3.21% (inactive).
For NC(Cc1cccc(-c2ccccc2CP(=O)(O)O)c1)C(=O)O (stereo not given), the inhibition was -2% (inactive).
With O=C(O)C1CCNCC1 the inhibition was 4.95% (inactive).
In the case of Nc1nc(Cl)nc2c1ncn2[C@@H]1O[C@H](COP(=O)(O)OP(=O)(O)OP(=O)(O)O)[C@H](O)C1O (stereo not given in full), the inhibition is reported as 0.076% (inactive).
For O=c1oc(Cl)c(Cl)c2ccccc12, the inhibition was 3.88% (inactive).
For C[C@@H](NCCc1ccc(O)cc1)[C@@H](O)c1ccc(O)cc1, the inhibition was 2.54% (inactive).
With C=CCN1CCc2c(cc(O)c(O)c2Br)[C@@H](c2ccccc2)C1 the inhibition was 0.67% (inactive).
For OCc1cc(C(O)CNCCCCCCOCCCCc2ccccc2)ccc1O (stereo not given), the inhibition was 6.68% (inactive).
In the case of CN(C)c1nc(N)c(C(=O)N=C(N)N)nc1Cl, the inhibition is reported as 1.32% (inactive).
In the case of COc1ccc2c(c1)c(CC(=O)O)c(C)n2Cc1ccc(Cl)cc1, the inhibition is reported as -1.76% (inactive).
In the case of Cn1cnc2c(NCc3ccccc3)nc(NCCO)nc21, the inhibition is reported as 5.79% (inactive).
In the case of N=C(N)SCCc1ccc(CCSC(=N)N)cc1, the inhibition is reported as 9.2% (inactive).
In the case of CC(=O)O[C@]1(C(C)=O)CC[C@H]2[C@@H]3C=C(Cl)C4=CC(=O)[C@@H]5C[C@@H]5[C@]4(C)[C@H]3CC[C@@]21C, the inhibition is reported as 6.43% (inactive).
With CC(C)C1C2CCC(C2)C1N (stereo not given) the inhibition was 3.56% (inactive).
For CNC(=O)[C@H]1O[C@@H](n2cnc3c(NCc4ccc(I)cc4)nc(Cl)nc32)[C@H](O)[C@@H]1O, the inhibition was 0.705% (inactive).
For NCCS(=O)O, the inhibition was 4.12% (inactive).
For COc1cc(=O)n(C)c2c(OCC(O)C(C)(C)O)cccc12 (stereo not given), the inhibition was -8.37% (inactive).
For N#Cc1c(-c2ccccc2)no[n+]1[O-], the inhibition was -3.89% (inactive).
In the case of CCN1CCCC1CNC(=O)c1cc(S(N)(=O)=O)ccc1OC (stereo not given), the inhibition is reported as 2.91% (inactive).
With COc1cc2c(cc1OC)[C@@H](c1ccccc1)CN(C)CC2 the inhibition was 8.36% (inactive).
For CC(C)(C=O)Cc1cc(C(C)(C)C)c(O)c(C(C)(C)C)c1, the inhibition was -3.35% (inactive).
For NC(=S)NCCCC(N)C(=O)O (stereo not given), the inhibition was 0.102% (inactive).
For CC(C)[C@@H](CO)Nc1nc(Nc2cccc(Cl)c2)c2ncn(C(C)C)c2n1, the inhibition was -2.67% (inactive).
For O=C1N(c2ccccc2)c2ccccc2C1(Cc1ccncc1)Cc1ccncc1, the inhibition was -3.34% (inactive).
For CCN1CCC[C@H]1CNC(=O)c1c(O)c(Cl)cc(Cl)c1OC, the inhibition was 0.286% (inactive).
In the case of NC(N)=NC(N)=Nc1ccccc1, the inhibition is reported as 4.74% (inactive).
With O=c1[nH]c2cc(Cl)c(Cl)cc2[nH]c1=O the inhibition was 5.88% (inactive).
With O=C(O)CCCCCCCC(=O)O the inhibition was 5.5% (inactive).
In the case of C=C/C(C)=C/[C@@]1(C)SC(=O)C(C)=C1O, the inhibition is reported as 5.01% (inactive).
In the case of CCNC(=O)C1OC(n2cnc3c(NCc4ccccc4)ncnc32)C(O)C1O (stereo not given), the inhibition is reported as -0.03% (inactive).
In the case of CCCCC[C@H](CC(=O)NO)C(=O)N[C@H](C(=O)N1CCC[C@H]1CO)C(C)C, the inhibition is reported as -2.25% (inactive).
For COc1ccc2[nH]c(I)c(CCNC(C)=O)c2c1, the inhibition was -0.69% (inactive).
With CC(=O)NNC(=O)N1Cc2ccccc2Oc2ccc(Cl)cc21 the inhibition was 3.76% (inactive).
In the case of NCCCCC(=O)O, the inhibition is reported as 9.64% (inactive).
In the case of O=C(NCCNCC(O)COc1ccc(O)cc1)N1CCOCC1 (stereo not given), the inhibition is reported as 10.1% (inactive).
For CSc1ccc(C(=O)c2[nH]c(=O)[nH]c2C)cc1, the inhibition was -1.05% (inactive).
With NCCC1CCCC(CCN)N1 (stereo not given) the inhibition was 5.08% (inactive).
For OCc1ccc(-c2nn(Cc3ccccc3)c3ccccc23)o1, the inhibition was 3.81% (inactive).
With COc1ccccc1CNCCCCCCNCCCCCCCCNCCCCCCNCc1ccccc1OC the inhibition was 126% (active).
For CC(=O)/C(C)=N/O, the inhibition was 1.74% (inactive).
